From PubChem
Hits are enriched below; roughly 19% of the tested compounds scored in any of these assays.
ELG1 repair inh: blocks ELG1-dependent DNA repair in HEK293T cells | Potency, µM (top dose mostly 46.1 µM), for inactives: at the top dose activity change, negative = inhibition, actives largely listed as inhibitors | 330,000 compounds, 2.3% hits | HEK293T ELG1-luciferase reporter, luminescence, 16 h; DNA damage induced by 5-fluorouridine; also: potency is read from the fitted curve at half-maximal effect; nearly all actives have a fitted effect of over 55% in size
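Luminescence from the luciferase reporter, measured 30 min after ONE-Glo reagent at room temperature, was the read-out. Beforehand, 2,000 cells per well were exposed for 16 hr at 37 °C to 5-fluorouridine together with compound or vehicle.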
HT1080 IDH1KD tx: toxicity to HT-1080 IDH1 knockdown cells (counter line). HT-1080 IDH1 knockdown viability, ATP luminescence, 48 h. Potency, µM (series often up to 46.1 µM), for inactives: top-dose activity, negative = toxicity, hits mostly cytotoxic. 360,000 compounds, 2% hits;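 also: potency is read from the fitted curve at half-maximal effect; 0% = DMSO wells and -100% = cell-free medium wells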
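Assay cells: HT-1080 with IDH1 knockdown, 750 per well, RPMI/5% FBS. Exposure: 48 h at 37 °C following 2 h pre-incubation. Read: CellTiter-Glo luminescence; fitted concentration-response, curve class assigned.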
IL-1B inflam inh: inflammasome signaling inhibition, IL-1 beta readout | THP-1 LPS/ATP IL-1B secretion, AlphaLISA, 16 h; hits give low values | activity change, % at 57.5 µM | 360,000 compounds, 4.7% hits | AID 743279; in the data active = activity change below about -50%; inconclusive = mostly about -30% to -49%
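Secreted IL-1B measured by AlphaLISA bead assay after 16 h compound exposure of THP-1 cells; compounds (final up to 57.5 uM) added 1 h before LPS (250 ng/mL) and ATP (1.25 mM) stimulation; lower signal means less secretion.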
DT40 TDP1 no CPT: qHTS for Inhibitors of human tyrosyl-DNA phosphodiesterase 1 (TDP1): qHTS in cells in absence of CPT. DT40 Tdp1-/- hTDP1 cells, no CPT, ATP luminescence, 48 h. Potency, µM (titrated, usually from 46.2 µM), for inactives: top-dose activity change, negative = growth inhibition, actives largely listed as inhibitors. 420,000 compounds, 15% hits. AID 686978, 2013; also: potency is read from the fitted curve at half-maximal effect; nearly all actives have a fitted effect of over 55% in size
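Cells were dispensed at 400 per well, compounds added by pin tool, plates incubated ≥48 hr at 37 °C, then CellTiter-Glo added for 30 min at room temperature before luminescence reading. Line: DT40 Tdp1-/- complemented with hTDP1; camptothecin omitted.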
HT1080-NT tox: kills 2HG-producing HT-1080-NT fibrosarcoma cells; HT-1080-NT fibrosarcoma viability, CellTiter-Glo ATP luminescence, 48 h; AID 686970; Potency, µM (series often up to 46.1 µM), inactives show top-dose activity, negative = less viability, actives largely listed as cytotoxic; 360,000 compounds, 1.6% hits;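 also: NT is the 2HG producing partner of a matched IDH1 knockdown line; potency is read from the fitted curve at half-maximal effect; 0% = DMSO-treated cells and -100% = media-only wells without cells; nearly all actives have a fitted effect of over 55% in size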
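Compounds were tested in concentration-response format on HT-1080-NT cells for 48 hours at 37 degrees C. Cell viability came from CellTiter-Glo luminescence; curves were classified by r2, response magnitude and activity.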
TDP1 cell CPT: growth inhibition of DT40 Tdp1-/-;hTDP1 cells with camptothecin (screen for TDP1 inhibitors) | chicken DT40 Tdp1-/-;hTDP1 cells + 20 nM CPT, ATP luminescence, 48 h | 420,000 compounds, 12% hits | Potency, µM (series often up to 46.2 µM), without a hit: top-dose activity change, negative = growth inhibition, most hits filed as inhibitors; also: potency is read from the fitted curve at half-maximal effect; nearly all actives have a fitted effect of over 55% in size
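Chicken DT40 Tdp1-/- cells complemented with human TDP1, 400 cells/well, exposed to compounds plus 20 nM camptothecin for at least 48 h at 37 C; viability read as ATP content by CellTiter-Glo luminescence.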
* marks the source's active call; other numbers are inactive results; ? = inconclusive; . = no result given; [ ] = dose if it differs, or a comment. Unless noted, calls follow the shape of the dose curve; as a rule, active = well fitted curve in the direction sought with a large enough effect; inconclusive = small, poorly fitted or top-dose-only effect, or another doubt; inactive = no such curve, though single readings can be large; an effect the other way counts as inactive or inconclusive. Unless noted, % is scaled to controls: 0 for no effect and ±100 for the full control effect.

SMILES | ELG1 repair inh | HT1080 IDH1KD tx | IL-1B inflam inh | DT40 TDP1 no CPT | HT1080-NT tox | TDP1 cell CPT
COC(=O)c1cc(NC(=O)CN(c2ccccc2OC)S(=O)(=O)c2ccccc2)ccc1Cl | 23.1µM* | -16.1% | -21.5 | ? | -24.9% | ?
Cc1cc(Cl)ccc1NC(=O)NC1CCN(S(=O)(=O)c2ccc(F)cc2)CC1 | -25.7% | -8.4% | -7.0 | ? | -0.7% | 23.1µM*
CN1CCN(S(=O)(=O)c2cccc(C(=O)N3CCN(c4ccccc4F)CC3)c2)CC1 | 18.8% | 12.1% | 21.0 | 12.5% | 6.5% | -2.3%
COc1ccc(CN2C(=O)c3ccccc3C(/C=N\OCc3ccc(F)cc3)C2=O)cc1 (stereo not given) | 12.3% | ? | 0.0 | 8.2µM* | -25.2% | ?
CCOc1ccc(-n2c(-c3ccccc3)c[n+]3c2CCCCC3)cc1 | ? | 13µM* | -55.8* | 0.0291µM* | ? | 0.146µM*
Cn1c(=N)n(CC(=O)c2ccc(Br)s2)c2ccccc21 | ? | ? | -94.6* | 18.4µM* | 25.9µM* | 25.9µM*
CCN(CC(=O)Nc1ccc(NC(C)=O)cc1)C(=O)Cc1ccc(Cl)c(Cl)c1 | 3.6% | -9.9% | 12.3 | ? | -21.4% | -0.7%
CCN([C@H](CO)CC(C)C)S(=O)(=O)c1ccccc1 | 21.7% | 7.2% | 44.2 | ? | -0.7% | ?
COc1ccc(C(C)=O)cc1Cn1c(C)c(C(=O)NC2CC2)sc1=O | . | 6.6% | -7.7 | 5.8% | 9.9% | -0.8%
O=C1CCN(CCc2ccccc2)CCN1[C@H](CSc1ccccc1)Cc1ccccc1 | -7.7% | -13.4% | -64.3* | 11.2µM* | -23.4% | 20.6µM*
CSCC[C@H](NC(=O)c1ccc2c(c1)OCO2)c1nnc2ccccn12 | ? | 8.9% | 16.8 | 19.7% | 8.9% | -0.8%
CCOC(=O)c1ccc(N2CCN(c3ccccc3F)CC2)c(NC(=O)Nc2ccccc2)c1 | ? | -1.1% | 22.6 | 16.4µM* | 0.7% | 16.4µM*
CCOc1ccc(CCNC(=O)c2cccc(-n3c(C)nc4cccnc43)c2C)cc1 | . | . | . | 14.6µM* | . | 20.6µM*
COc1ccc(-c2cc(C(F)(F)F)nc(N3CCCCCC3)n2)cc1 | -5.6% | 9.5% | 23.9 | -19.9% | 8.3% | -10.2%
COc1ccc(/C=C2\SC(=S)N(CCC(=O)NCCCN3CCOCC3)C2=O)cc1 | -4.5% | -21.5% | -65.9* | ? | -3.0% | -15.8%
COc1ccc(C2C=C(c3ccc(C)c(C)c3)Nc3ncnn32)c(OC)c1OC (stereo not given) | ? | ? | -14.1 | 5.17µM* | ? | 8.2µM*
CC(C)(C)NC(=O)CSc1nc2cc(S(=O)(=O)N3CCCCC3)ccc2o1 | -16.6% | 6.6% | 17.2 | ? | 2.1% | ?
Cc1ccc(S(=O)(=O)/N=C2\C=C(Nc3cccc(C(=O)O)c3)C(=O)c3ccccc32)cc1 | 23.1µM* | 20.6µM* | -93.4* | ? | 23.1µM* | ?
O=C(Nc1ccc(-c2cn3ccsc3n2)cc1)C1CCCC1 | ? | ? | 1.2 | 16.4µM* | -20.5% | 14.6µM*
O=C(Cc1cccs1)N/N=C\c1ccc([N+](=O)[O-])s1 | 14.6µM* | -27.6% | 6.8 | 20.6µM* | ? | 8.2µM*
CCCn1cnc2cc(NCc3ccc(OC)cc3OC)ccc21 | . | . | . | 23.1µM* | . | 16.4µM*
CC(=O)Oc1cc2c3c(c1)/C(=C1/SC(=S)NC1=O)C(=O)N3C(C)(C)C=C2C | 6.5% | -12.0% | 19.0 | -24.3% | -21.8% | -11.1%
CC(NC(=O)c1ccc2c(c1)N(Cc1cccc(F)c1)C(=O)c1ccccc1S2)c1ccccc1 (stereo not given) | . | . | . | ? | . | -1.0%
Oc1ccc(-c2csc(Nc3ccccn3)n2)cc1O | ? | -22.6% | ? | 2.59µM* | -21.4% | 5.17µM*
COc1ccc(/C=C/C(=O)OCC(=O)Nc2ccc3[nH]c(=O)[nH]c3c2)cc1OC | -4.5% | 4.1% | 32.8 | 5.1% | 0.9% | 7.4%
SMILES | ELG1 repair inh | HT1080 IDH1KD tx | IL-1B inflam inh | DT40 TDP1 no CPT | HT1080-NT tox | TDP1 cell CPT
CCOC(=O)N1CCC(NC(=O)c2ccc(Cl)cc2)CC1 | -16.6% | 15.6% | 30.3 | 5.7% | 4.7% | 3.1%
C[C@@H]1CN([C@H](C)CO)C(=O)CCCn2nncc2CO[C@@H]1CN(C)S(=O)(=O)c1ccc(C#N)cc1 | . | 15.5% | 2.7 | -14.1% | 1.2% | 3.3%
Cc1ccc[n+](CC(=O)c2ccc(Br)cc2)c1C | -1.0% | 0.7% | 0.0 | -0.7% | 8.6% | -4.2%
CC(C(=O)NC1CCCC1)n1c(-c2ccncc2)nc2ccccc21 (stereo not given) | . | 15.1% | 30.8 | 1.4% | 5.3% | -6.0%
COc1ccc(-c2csc3nc(-c4ccccc4OC)oc(=O)c23)cc1 | -7.2% | ? | . | 23.1µM* | ? | 20.6µM*
COC(=O)c1sc(NC(=O)c2cc(-c3ccccc3)nc3ccccc23)c(C#N)c1C | -1.8% | ? | 7.2 | 7.31µM* | ? | 8.2µM*
C[C@H](NC(=O)/C=C/[C@H]1O[C@@H](n2ccc(=O)[nH]c2=O)[C@H](O)[C@@H]1O)C(=O)O | . | 26.4% | 9.6 | -5.3% | 14.0% | -1.3%
CN(C)c1ccc(NC(=O)Nc2ccc3c(c2)nnn3C)cc1 | ? | 4.1% | -0.8 | -2.9% | 25.0% | 3.0%
CCCCCCCCCCCCCCCCOCC(CO)OC(C)=O (stereo not given) | . | . | . | 6.3%[4.12 µM] | . | 8.7%[4.12 µM]
CC(CCc1ccccc1)NC(=O)/C=C/c1ccc(Cl)cc1 (stereo not given) | ? | -1.6% | -79.0* | -20.0% | 4.0% | 6.1%
Cc1cc(C)c(S(=O)(=O)NCc2ccc3c(c2)cc(C)n3C)c(C)c1 | -6.4% | -3.0% | 36.3 | 23.1µM* | -3.8% | ?
CN(C)c1ccc(S(=O)(=O)N(C)C)cc1NC(=O)Cc1cccc2ccccc12 | ? | -17.8% | -51.8* | ? | -0.6% | ?
COCC1CCCN(Cc2ccc3c(c2)CN(C(=O)c2ccc(-c4ccc(C)o4)cc2)CCO3)C1 (stereo not given) | . | . | . | -18.8% | . | 11.7%[9.04 µM]
